Source: PubChem BioAssay
Shiga toxin inh – Shiga toxin inhibition; Vero cells, Shiga toxin protein synthesis inhibition reporter; 9.2% of 290,000 active; inhibition, % at 38.7 µM; in the data active = inhibition mostly above about 28%, no sharp cut-off; inactive = mostly below about 43%
TbPYK inhibitor – T. brucei pyruvate kinase inhibition; Potency, µM (series often up to 76.8 µM), most hits filed as inhibitors; 0.12% of 410,000 active; Q57TT1; TbPYK enzyme, Kinase-Glo Plus ATP luminescence, 45 min; also: nearly all actives have a fitted effect of over 50% in size
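Readout: single end-point luminescence (Kinase-Glo Plus, 10 min). Reaction conditions were TbPYK/substrate plus 130 uM ADP, 45 min at RT, pH 7.2 TEA buffer. No-enzyme wells served as controls, and data were normalized before concentration-response fitting.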
Cycloheximide cs – counter-screen hit for Shiga toxin inhibitors, cycloheximide; max response, %; cell reporter, cycloheximide protein synthesis inhibition counterscreen; AID 2314; 12% of 300,000 active; in the data active = max response mostly above about 13%, no sharp cut-off; inactive = mostly below about 14%; also: read at 38.3 µM for the half of the compounds with a filed dose
LmPK inhibitor – blocks Leishmania mexicana pyruvate kinase activity | purified LmPK, Kinase-Glo ATP luminescence, 1 h | AID 1721 | 0.37% of 290,000 active | Q27686 | Potency, µM (doses to about 57.5 µM), actives largely listed as inhibitors
Target sequence (Q27686 whole entry, looked up): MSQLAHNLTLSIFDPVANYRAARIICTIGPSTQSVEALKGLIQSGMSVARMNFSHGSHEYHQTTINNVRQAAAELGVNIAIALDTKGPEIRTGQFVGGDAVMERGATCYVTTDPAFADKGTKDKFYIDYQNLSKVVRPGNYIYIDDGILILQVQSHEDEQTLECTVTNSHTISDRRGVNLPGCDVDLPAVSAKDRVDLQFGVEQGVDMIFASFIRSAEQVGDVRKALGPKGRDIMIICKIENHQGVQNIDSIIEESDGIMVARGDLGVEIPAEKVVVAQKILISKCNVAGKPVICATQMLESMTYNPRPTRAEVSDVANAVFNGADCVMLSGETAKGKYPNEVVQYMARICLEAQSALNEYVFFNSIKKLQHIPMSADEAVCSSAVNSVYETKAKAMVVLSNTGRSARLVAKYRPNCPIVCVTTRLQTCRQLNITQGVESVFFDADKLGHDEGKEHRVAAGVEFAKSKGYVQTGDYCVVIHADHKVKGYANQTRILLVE
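In 50 mM imidazole pH 7.2 with 7 mM MgCl2, LmPK (0.1 nM) turned over PEP (0.5 mM) and ADP (0.1 mM) for 1 h at room temperature. Luciferase read-out of ATP.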
Sm TGR block – S. mansoni TGR enzyme inhibition; Q962Y6; purified TGR, DTNB reduction, TNB absorbance 405 nm; Potency, µM (titrated, usually from 114 µM), hits mostly inhibitors; 3% of 360,000 active; also: nearly all actives have a fitted effect of over 60% in size
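First, TGR (20 nM dispensed) and NADPH were mixed with compound. Second, a 15 min room-temperature incubation followed. Third, further NADPH and then DTNB were added to start the reaction. Finally, TNB absorbance was monitored kinetically.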
Giardia FBPA inh – Giardia lamblia aldolase inhibition; A8B2U2; purified Giardia FBPA; Potency, µM (titrated, usually from 59.6 µM), actives largely listed as inhibitors; 0.71% of 290,000 active; AID 2451; also: nearly all actives have a fitted effect of over 55% in size
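40 nM FBPA preincubated 10 min at RT with compound (up to 57.5 uM final), then substrate plus GAPDH/TPI/NAD/arsenate coupling and diaphorase/resazurin added. Fluorescence read after 20 min at RT, 525/598 nm.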
A number is an active result. Shown is part of a subset that was picked to be rich in hits. Unless noted, calls follow the shape of the dose curve; as a rule, active = well fitted curve in the direction sought with a large enough effect; inconclusive = small, poorly fitted or top-dose-only effect, or another doubt; inactive = no such curve, though single readings can be large; an effect the other way counts as inactive or inconclusive.

What do the screens show for `CC(=O)c1ccc(N(CC(=O)NC2CCCCC2)C(=O)c2csnn2)cc1`?
Shiga toxin inh: inactive; TbPYK inhibitor: inactive; Cycloheximide cs: inactive; LmPK inhibitor: inactive; Sm TGR block: inactive; Giardia FBPA inh: inactive

Results for COc1cccc2c1O/C(=N\O)C(C(=O)Nc1cccc(Br)c1)C2 (stereo not drawn) ?
Shiga toxin inh: 80; TbPYK inhibitor: inactive; Cycloheximide cs: 33; LmPK inhibitor: inactive; Sm TGR block: inactive; Giardia FBPA inh: inactive

How did CCOc1ccccc1NC(=O)N1CCc2ccccc2C1 do in these assays?
Shiga toxin inh: inactive; TbPYK inhibitor: inactive; Cycloheximide cs: 18.7; LmPK inhibitor: inactive; Sm TGR block: inactive

How did CC(C)c1ccc(OCC(=O)Nc2c(Cl)ccc3nsnc23)cc1 do in these assays?
TbPYK inhibitor: inactive; Sm TGR block: inactive

How did O=C(CN1CCCN(S(=O)(=O)c2ccc(Br)cc2)CC1)Nc1cccc(C(F)(F)F)c1 do in these assays?
TbPYK inhibitor: inactive; Sm TGR block: 35.5µM

What do the screens show for `COC(=O)c1ccccc1OCCOc1ccccc1C(=O)OC`?
Shiga toxin inh: inactive; TbPYK inhibitor: inactive; Cycloheximide cs: inactive; LmPK inhibitor: inactive; Sm TGR block: inactive; Giardia FBPA inh: inactive

What do the screens show for `COc1cccc(C(=O)NCC(=O)OCC(=O)c2ccccc2)c1`?
Shiga toxin inh: 83.1; TbPYK inhibitor: inactive; Cycloheximide cs: 29.0; LmPK inhibitor: inactive; Sm TGR block: inactive; Giardia FBPA inh: inactive

What do the screens show for `COc1cccc(C(=O)Nc2ccc3nc(SCc4ccc(C)cc4)sc3c2)c1`?
TbPYK inhibitor: inactive; Sm TGR block: inactive

How did COc1nc(C)ccc1-c1noc(-c2ccco2)n1 do in these assays?
Shiga toxin inh: 81; TbPYK inhibitor: inactive; Cycloheximide cs: 39; LmPK inhibitor: inconclusive; Sm TGR block: inactive; Giardia FBPA inh: inactive

How did Cc1ccc(NC(=O)C2CCCN2S(=O)(=O)c2ccc3c(c2)CCCC(=O)N3)cc1C (stereo not drawn) do in these assays?
TbPYK inhibitor: inactive; Sm TGR block: inactive

What do the screens show for `COCCCn1c(SCC(=O)Nc2ccc(NC(=O)c3ccco3)c(OC)c2)nc2ccccc2c1=O`?
Shiga toxin inh: inactive; TbPYK inhibitor: inactive; Cycloheximide cs: inactive; LmPK inhibitor: inactive; Sm TGR block: 40µM; Giardia FBPA inh: inactive

What do the screens show for `O=C(N/N=C/c1ccc(Br)s1)c1c[nH]c2ccccc12`?
Shiga toxin inh: 68.4; TbPYK inhibitor: inactive; Cycloheximide cs: 46.0; LmPK inhibitor: inactive; Sm TGR block: inactive; Giardia FBPA inh: inactive

Results for CC(=O)Nc1ccc2c(c1)nc(CCN1CCC(C)CC1)n2C ?
Shiga toxin inh: inactive; TbPYK inhibitor: inactive; Cycloheximide cs: inactive; LmPK inhibitor: inactive; Sm TGR block: inactive; Giardia FBPA inh: inactive

What do the screens show for `CCOC(=O)c1sc(/N=C/c2ccc(O)cc2O)cc1C`?
Shiga toxin inh: 41; TbPYK inhibitor: inactive; Cycloheximide cs: 40; LmPK inhibitor: inactive; Sm TGR block: inactive; Giardia FBPA inh: inactive

Results for CC(=O)O[C@H]1CC[C@H]2[C@@H]3CCC4=CC(=O)CCC4=C3C=C[C@]12C ?
TbPYK inhibitor: inactive

What do the screens show for `Cc1cc(OCc2ccc(C(=O)NN=C3CCCC3)cc2)ccc1Cl`?
Shiga toxin inh: 85; TbPYK inhibitor: inactive; Cycloheximide cs: 57; LmPK inhibitor: inactive; Sm TGR block: inactive; Giardia FBPA inh: inactive

Results for O=C1NCCCN1Cc1ccc(F)cc1 ?
Shiga toxin inh: inactive; TbPYK inhibitor: inactive; Cycloheximide cs: inactive; LmPK inhibitor: inactive; Sm TGR block: inactive; Giardia FBPA inh: inactive

What do the screens show for `COc1cccc(-c2noc(COc3ccc(C(C)(C)C)cc3)n2)c1`?
TbPYK inhibitor: inactive; Sm TGR block: inactive

How did COc1ccccc1CNC(=O)CN1C(=O)CCc2cc(S(=O)(=O)N3CCCCC3)ccc21 do in these assays?
TbPYK inhibitor: inactive; Sm TGR block: inactive

What do the screens show for `CCOC(=O)N1CCN(Cc2nc3cc(NC(=O)c4cccs4)ccc3n2CC)CC1`?
Shiga toxin inh: inactive; TbPYK inhibitor: inactive; Cycloheximide cs: 25; LmPK inhibitor: inactive; Sm TGR block: inactive

Results for Cc1ccc(OCC(=O)OCc2cc(=O)n3c(C)csc3n2)cc1 ?
TbPYK inhibitor: inactive; Sm TGR block: inactive

How did NC(=O)c1ccc(NC(=O)COC(=O)CC23CC4CC(CC(Br)(C4)C2)C3)cc1 do in these assays?
TbPYK inhibitor: inactive

Results for O=C(OCCNc1ccc(C(F)(F)F)cc1[N+](=O)[O-])c1cc2ccccc2oc1=O ?
Shiga toxin inh: inactive; TbPYK inhibitor: inactive; Cycloheximide cs: 18; LmPK inhibitor: inactive; Sm TGR block: inactive; Giardia FBPA inh: inactive

Results for O=C(Nc1nc(-c2ccc(-c3ccccc3)cc2)cs1)C1CCCO1 (stereo not drawn) ?
Shiga toxin inh: inactive; TbPYK inhibitor: inactive; Cycloheximide cs: inactive; LmPK inhibitor: inactive; Sm TGR block: inactive; Giardia FBPA inh: inactive

How did Cc1ccc(C2=NN(C(=O)CCl)C(c3ccco3)C2)o1 (stereo not drawn) do in these assays?
Shiga toxin inh: inactive; TbPYK inhibitor: inactive; Cycloheximide cs: inactive; LmPK inhibitor: inactive; Sm TGR block: 7.1µM; Giardia FBPA inh: inactive

Results for COc1cc(C=O)ccc1OCCSc1ccc(C)cc1 ?
Shiga toxin inh: 46; TbPYK inhibitor: inactive; Cycloheximide cs: 39; LmPK inhibitor: inactive; Sm TGR block: inactive; Giardia FBPA inh: inactive

What do the screens show for `N#Cc1ccccc1S(=O)(=O)N1CCCC(c2nc3c(nnn3Cc3cccc(Cl)c3)c(=O)[nH]2)C1` (stereo not drawn)?
TbPYK inhibitor: inactive; Sm TGR block: inactive

How did Cc1ccc(-c2noc(-c3cc4ccccc4oc3=O)n2)cc1 do in these assays?
Shiga toxin inh: inactive; TbPYK inhibitor: inactive; Cycloheximide cs: 25; LmPK inhibitor: inactive; Sm TGR block: inactive; Giardia FBPA inh: inactive

Results for O=C(c1cccc(N2C(=O)C3CC=CCC3C2=O)c1)N1CCCc2ccccc21 (stereo not drawn) ?
Shiga toxin inh: 74; TbPYK inhibitor: inactive; Cycloheximide cs: 36; LmPK inhibitor: inactive; Sm TGR block: inactive; Giardia FBPA inh: inactive

How did N/C(=N\c1nc2ccccc2o1)NC(=O)/C=C/c1ccccc1 do in these assays?
Shiga toxin inh: inactive; TbPYK inhibitor: inactive; Cycloheximide cs: inactive; LmPK inhibitor: inactive; Sm TGR block: inactive; Giardia FBPA inh: inactive

How did CCc1ccc(-n2c(=O)c3c4c(sc3n(CC(=O)NCCCOC)c2=O)CCCC4)cc1 do in these assays?
TbPYK inhibitor: inactive; Sm TGR block: inactive

Results for O=C(Nc1nnc(-c2ccc3c(c2)OCCO3)o1)c1ccc(Cc2ccccc2)cc1 ?
Shiga toxin inh: inactive; TbPYK inhibitor: inactive; Cycloheximide cs: inactive; LmPK inhibitor: inactive; Sm TGR block: inactive; Giardia FBPA inh: inactive
